The record followed here is PubChem BioAssay (EPA / NIEHS).

The source made the active and inactive calls. Rule for the calls: active = hit-call score of the fitted dose curve at least 0.9, where 1 is the maximum; inactive = score below 0.9.

By AC50 is commonly meant the concentration giving half of the maximal activity seen.

Read-out in the first assay: UDP glucuronosyltransferase (UGT1A6), UGT1A6 (gene 54578)
As to the kind of experiment: LTEA_HepaRG_UGT1A6: Life Technologies and Expression Analysis (LTEA) Assay for UDP glucuronosyltransferase (UGT1A6) using HepaRG (AID 2283539). To be noted: mRNA level, 48 h; actives raise or lower the signal. In a few lines: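 Human HepaRG cells were dosed for 48 h in serum-free induction medium with 0.5% DMSO vehicle, eight-point half-log series from 100 uM, in duplicate. UGT1A6 mRNA was measured by qRT-PCR, normalized to ACTB, GAPDH, POLR2A, and fitted bidirectionally against DMSO.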
As for `O=c1n(CC2CO2)c(=O)n(CC2CO2)c(=O)n1CC1CO1` (stereo not drawn), the molecule was classed as inactive.
Still for that read-out and setting: then `O=C1CCC(N2C(=O)c3ccccc3C2=O)C(=O)N1` (stereo not drawn), with “inactive”.
On the same count and under the same terms, then `Cc1ccc(S(=O)(=O)O)cc1C`, with “inactive”.
Still for that read-out and setting: then `C1N2CN3CN1CN(C2)C3`, with “inactive”.
Take `COC(=O)c1c(Cl)c(Cl)c(C(=O)OC)c(Cl)c1Cl`: the molecule was called inactive.
Still for that read-out and setting: then `CN(C)c1ccc(N=NS(=O)(=O)O)cc1`, with “inactive”.
With `CC(C)CC(C)(O)C#CC(C)(O)CC(C)C` (stereo not drawn), the molecule was classed as inactive.
Same read-out and setting: then `O=C1OC(=O)C2C3C=CC(C3)C12` (stereo not drawn), with “inactive”; and `COC(=O)c1ccccc1O`, with “inactive”.
For `O=C(CCCCCCCCc1cccnc1)N1CCC(C=C(c2ccccc2)c2ccccc2)CC1`, the AC50 was 33.6 µM (active).
With `C[C@](N)(Cc1ccc(O)c(O)c1)C(=O)O`, the result was inactive.
Turning to `Cn1cnc([N+](=O)[O-])c1Sc1ncnc2nc[nH]c12`, the AC50 is 3.9 µM (active).
For the molecule `O=C1CCCCCN1`, the outcome was inactive.
Still for that read-out and setting: then `Oc1ccc2c(c1)-c1ccccc1C2`, with “inactive”.
Same read-out and setting: then `CC(C)=CCC/C(C)=C\CO`, with “inactive”.
The same measure, in the same setting: then `CCC(C)(C)C(=O)O[C@H]1C[C@@H](C)C=C2C=C[C@H](C)[C@H](CC[C@@H]3C[C@@H](O)CC(=O)O3)[C@H]21`, with “inactive”; and `Nc1cccc(N)c1`, with “inactive”.
As for `Nc1nc2ncc(CNc3ccc(C(=O)N[C@@H](CCC(=O)O)C(=O)O)cc3)nc2c(=O)[nH]1`, the call was inactive.
On the same count and under the same terms, then `Cn1c(=O)c2c(ncn2C)n(C)c1=O`, with “inactive”.
For the molecule `O=C(OC[C@H]1O[C@@H](OC(=O)c2cc(O)c(O)c(OC(=O)c3cc(O)c(O)c(O)c3)c2)[C@H](OC(=O)c2cc(O)c(O)c(OC(=O)c3cc(O)c(O)c(O)c3)c2)[C@@H](OC(=O)c2cc(O)c(O)c(OC(=O)c3cc(O)c(O)c(O)c3)c2)[C@@H]1OC(=O)c1cc(O)c(O)c(OC(=O)c2cc(O)c(O)c(O)c2)c1)c1cc(O)c(O)c(OC(=O)c2cc(O)c(O)c(O)c2)c1`, the AC50 was 5.4 µM (active).
As for `Cc1[nH]cnc1C[C@H]1CCc2c(C)c3ccccc3n2C1=O`, the AC50 is 33.5 µM (active).
Regarding `CCCCCCc1ccc(O)cc1O`, the outcome was inactive.
The same measure, in the same setting: then `CC(=O)OC[C@H]1O[C@@](COC(C)=O)(O[C@H]2O[C@H](COC(C)=O)[C@@H](OC(C)=O)[C@H](OC(C)=O)[C@H]2OC(C)=O)[C@@H](OC(C)=O)[C@@H]1OC(C)=O`, with “inactive”.
`O=P(OC(CCl)CCl)(OC(CCl)CCl)OC(CCl)CCl`: the AC50 was 10.1 µM (active).
`COc1ccc(-n2nc(C(F)F)cc2-c2ccc(S(C)=O)cc2)cc1` (stereo not drawn): the call was inactive.
The same measure, in the same setting: then `O=C(O)c1cc(N=Nc2ccc(S(=O)(=O)Nc3ccccn3)cc2)ccc1O`, with “inactive”.
On the same count and under the same terms, then `CC(C)c1cccc(C(C)C)c1N1C(=O)c2ccc(O)cc2C1=O`, with “inactive”; and `CC(=O)OCCC(C)C`, with “inactive”.
`O=C(O)c1cccc(N(Cc2cccnc2)c2ccc(OC(F)F)c(OC(F)F)c2)c1`: the result was inactive.

Read-out in another assay: X-box binding protein 1 (XBP1), XBP1 (gene 7494)
As to the kind of experiment: LTEA_HepaRG_XBP1: Life Technologies and Expression Analysis (LTEA) Assay for X-box binding protein 1 (XBP1) using HepaRG (AID 2283540). As to conditions: mRNA level, 48 h; actives raise or lower the signal. The method, boiled down:
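Differentiated human HepaRG cells in serum-free induction medium were exposed in duplicate for 48 h to eight half-log concentrations up to 100 uM in 0.5% DMSO. XBP1 mRNA was quantified by qRT-PCR, normalised to ACTB, GAPDH and POLR2A, with bidirectional fitting against DMSO.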
Turning to `O=c1n(CC2CO2)c(=O)n(CC2CO2)c(=O)n1CC1CO1` (stereo not drawn), the call was inactive.
As for `O=C1CCC(N2C(=O)c3ccccc3C2=O)C(=O)N1` (stereo not drawn), the call was inactive.
On the same count and under the same terms, then `Cc1ccc(S(=O)(=O)O)cc1C`, with “inactive”.
For the molecule `C1N2CN3CN1CN(C2)C3`, the outcome was inactive.
On to `COC(=O)c1c(Cl)c(Cl)c(C(=O)OC)c(Cl)c1Cl`, for which the molecule was classed as inactive.
On the same count and under the same terms, then `CN(C)c1ccc(N=NS(=O)(=O)O)cc1`, with “inactive”; and `CC(C)CC(C)(O)C#CC(C)(O)CC(C)C` (stereo not drawn), with “inactive”; and `O=C1OC(=O)C2C3C=CC(C3)C12` (stereo not drawn), with “inactive”.
Regarding `COC(=O)c1ccccc1O`, the molecule was called inactive.
`O=C(CCCCCCCCc1cccnc1)N1CCC(C=C(c2ccccc2)c2ccccc2)CC1`: the AC50 is 30.9 µM (active).
As for `C[C@](N)(Cc1ccc(O)c(O)c1)C(=O)O`, the molecule was classed as inactive.
The same measure, in the same setting: then `Cn1cnc([N+](=O)[O-])c1Sc1ncnc2nc[nH]c12`, with “inactive”; and `O=C1CCCCCN1`, with “inactive”; and `Oc1ccc2c(c1)-c1ccccc1C2`, with “inactive”.
On the same count and under the same terms, then `CC(C)=CCC/C(C)=C\CO`, with “inactive”; and `CCC(C)(C)C(=O)O[C@H]1C[C@@H](C)C=C2C=C[C@H](C)[C@H](CC[C@@H]3C[C@@H](O)CC(=O)O3)[C@H]21`, with “inactive”.
Consider `Nc1cccc(N)c1`, for which the molecule was called inactive.
The same measure, in the same setting: then `Nc1nc2ncc(CNc3ccc(C(=O)N[C@@H](CCC(=O)O)C(=O)O)cc3)nc2c(=O)[nH]1`, with “inactive”; and `Cn1c(=O)c2c(ncn2C)n(C)c1=O`, with “inactive”.
The same measure, in the same setting: then `O=C(OC[C@H]1O[C@@H](OC(=O)c2cc(O)c(O)c(OC(=O)c3cc(O)c(O)c(O)c3)c2)[C@H](OC(=O)c2cc(O)c(O)c(OC(=O)c3cc(O)c(O)c(O)c3)c2)[C@@H](OC(=O)c2cc(O)c(O)c(OC(=O)c3cc(O)c(O)c(O)c3)c2)[C@@H]1OC(=O)c1cc(O)c(O)c(OC(=O)c2cc(O)c(O)c(O)c2)c1)c1cc(O)c(O)c(OC(=O)c2cc(O)c(O)c(O)c2)c1`, with “inactive”.
`Cc1[nH]cnc1C[C@H]1CCc2c(C)c3ccccc3n2C1=O`: the AC50 is 10.4 µM (active).
Take `CCCCCCc1ccc(O)cc1O`: the outcome was inactive.
The same measure, in the same setting: then `CC(=O)OC[C@H]1O[C@@](COC(C)=O)(O[C@H]2O[C@H](COC(C)=O)[C@@H](OC(C)=O)[C@H](OC(C)=O)[C@H]2OC(C)=O)[C@@H](OC(C)=O)[C@@H]1OC(C)=O`, with “inactive”; and `O=P(OC(CCl)CCl)(OC(CCl)CCl)OC(CCl)CCl`, with “inactive”; and `COc1ccc(-n2nc(C(F)F)cc2-c2ccc(S(C)=O)cc2)cc1` (stereo not drawn), with “inactive”.
Still for that read-out and setting: then `O=C(O)c1cc(N=Nc2ccc(S(=O)(=O)Nc3ccccn3)cc2)ccc1O`, with “inactive”; and `CC(C)c1cccc(C(C)C)c1N1C(=O)c2ccc(O)cc2C1=O`, with “inactive”; and `CC(=O)OCCC(C)C`, with “inactive”.
Still for that read-out and setting: then `O=C(O)c1cccc(N(Cc2cccnc2)c2ccc(OC(F)F)c(OC(F)F)c2)c1`, with “inactive”.
